Laboratory results: PubChem BioAssay (NCATS)
Records with an inconclusive call do not appear. The source made the active and inactive calls. Calls come from the whole dose curve; as a rule, active = well fitted cell-killing curve with a large enough effect; inconclusive = small, poorly fitted or top-dose-only effect; inactive = flat fitted curve, though single readings scatter.

test: NCATS anti-infectives library activity on HEK293 viability as a counter-qHTS vs the C. elegans viability qHTS (AID 1745854); conditions: HEK293 viability counter-screen; series mostly up to 41.8 µM; activity change, negative = cytotoxicity: at the top concentration
From the text: Assay Development and Screening Technology Laboratory (ADST)
National Center for Advancing Translational Sciences (NCATS), Rockville, MD
National Institute of Health (NIH), Bethesda, Maryland
Caenorhabditis elegans has helped elucidate the evolutionarily conserved genetics underlying pathways and cellular processes implicated in human disease and may be ideally positioned to reveal novel pharmacological properties of exiting drugs. The organism's short life cycle and microscopic size is applicable to the technical requirements of high-throughput screening. Here a quantitative high-throughput screening (qHTS)-based forward chemical biology platform has been developed using C. elegans. 384-well microtiter plate laser scanning cytometry was used in the rapid detection and quantification of the fluorescent protein-encoded phenotype to score worm viability. In a proof-of-concept study, the pharmacological qHTS profile obtained from a library of 643 anti-infective compounds.
1. Inglese, J., Auld, D. S., Jadhav, A., Johnson, R. L., Simeonov, A., Yasgar, A., Zheng, W., and Austin, C. P. (2006) Quantitative high-throughput screening: A titration-based approach that efficiently identifies biological activities in large chemical libraries, P Natl Acad Sci USA 103, 11473-11478.
2. Auld, D. S., Johnson, R. L., Zhang, Y. Q., Veith, H., Jadhav, A., Yasgar, A., Simeonov, A., Zheng, W., Martinez, E. D., Westwick, J. K., Austin, C. P., and Inglese, J. (2006) Fluorescent protein-based cellular assays analyzed by laser-scanning microplate cytometry in 1536-well plate format, Method Enzymol 414, 566-589.
3. Zuck, P., Lao, Z., Skwish, S., Glickman, J. F., Yang, K., Burbaum, J., and Inglese, J. (1999) Ligand-receptor binding measured by laser-scanning imaging, Proc Natl Acad Sci U S A 96, 11122-11127.
PROTOCOL TABLE (as described by Inglese J, Shamu CE and Guy RK. 2007)
SEQUENCE No. (e.g., 1, 2, 3, etc.); […] (e.g., C. elegans, Compounds, Incubation, Read, etc.); VALUE and DESCRIPTION.
1. Compounds. Library compounds and digitonin control added at 25 nL per well to 7 assay ready 1536-well Greiner white/solid bottom high base, TC plates and two DMSO control plates, transferred by Echo acoustic dispenser.
2. Cells. Seed 1500 HEK293 per well in 6 uL into assay ready Greiner 1536-well plates.
3. Incubation. Incubate plated cells with compounds at 37C in 5% CO2, 95% RH for 24 hr.
4. Reagent. Add 4 uL of CellTiter-Glo reagent from Promega per well of Greiner 1536-well plates with BioRAPTR FRD.
5. Incubation. Incubate treated cells at room temperature for 10 min., protect from light.
6. Detector. CellTiter-Glo luminescence measured using CCD-based camera (Viewlux) with settings as follows: Exposure, 1 sec; Gain, High; Speed, Slow; Binning, 2X.
NOTES (numbers refer to Sequence numbers above; values are from representative experiments)
1. NIH Anti-Infectives library pre-dispensed into 7 assay ready 1536-well Greiner white/solid bottom high base, TC plates with Echo 555 acoustic dispenser. Most compounds dispensed at 10 mM high concentration and plated in 7-pt 1:5 inter-plate titration at 25 nl / well for a final assay concentration range of 41.7 uM - 2.7 nM. Two 1536-well Greiner assay plates of DMSO plated as screening controls to be read at the beginning and the end of the screen. Controls included DMSO vehicle control added at 25 nl/well to each well of column 1 and […] (83.3 uM final assay concentration), and Digitonin titrated 1:2 at 25 nl/ well to column 4 in duplicate for a final assay concentration range of 83.3 uM - 2.5 nM.
2. HEK293 cells grown for 48 hr in one T175 culture flask in DMEM high glucose media supplemented with 10% FBS and 1% Pen/Strep antibiotic. Cells trypsinized and diluted in 10 ml supplemented media, strained through 40 µm cell strainer, and diluted to a total volume of 40 ml with supplemented media. […]
% is set by controls: 0 for no effect and ±100 for the full control effect; potency is the fitted concentration of half-maximal effect.

SMILES	activity change, negative = cytotoxicity	Potency
O=C(O)[C@H]1O[C@@H](Oc2cc3oc(-c4ccc(O)cc4)cc(=O)c3c(O)c2O)[C@H](O)[C@@H](O)[C@@H]1O	13.6% (inactive)	
NC(=O)c1cccc2[nH]c(-c3ccc([C@@H]4CCCN4)cc3F)nc12	-17.3% (inactive)	
CCOC(=O)c1c(C)sc(-c2c(-c3ccc(OC)c(F)c3)[nH]c3c2c(=O)[nH]c(=O)n3C)c1O	-11.4% (inactive)	
Cc1ccc(C2Nc3ccccc3C(=O)N2c2ccccc2)s1 (stereo not given)	2.76% (inactive)	
CCCCCCCCCCCCCCCCn1cc[n+](Cc2ccccc2)c1C		11.2 µM (active)
O=C(O)[C@H]1O[C@@H](Oc2cc3oc(-c4ccccc4)cc(=O)c3c(O)c2O)[C@H](O)[C@@H](O)[C@@H]1O	-29.6% (inactive)	
COc1ccc(-c2oc3cc(O)cc(O)c3c(=O)c2O)cc1	-16.5% (inactive)	
S=C(NCCc1ccccn1)Nc1ccc(Br)cn1	-6.44% (inactive)	
CC(=O)Cc1cc(=O)c2c(C)cc(O)c(C3OC(CO)C(O)C(O)C3O)c2o1 (stereo not given)	2.7% (inactive)	
O=C(/C=C/c1ccc(O)c(O)c1)O[C@@H](C(=O)O)[C@@H](OC(=O)/C=C/c1ccc(O)c(O)c1)C(=O)O	-2.13% (inactive)	
CCCCCCCCOC(=O)c1cc(O)c(O)c(O)c1	-21.5% [at 83.3 µM] (inactive)	
CCOC(=O)NCCCC(=O)NCCc1ccccc1	-0.0645% (inactive)	
Cc1cnc(C(=O)N[C@H]2CCCCC/C=C\[C@@H]3C[C@@]3(C(=O)NS(=O)(=O)C3CC3)NC(=O)[C@@H]3C[C@@H](Oc4nc5ccccc5c5ccccc45)CN3C2=O)cn1	-2.13% (inactive)	
Cc1ccc(-c2ccc3c(c2)C=C(C(=O)Nc2ccc(C[N+](C)(C)C4CCOCC4)cc2)CCC3)cc1	-17.7% (inactive)	
CCCCCCCCCCCCCCCCOCCCOP(=O)(O)CO[C@H](CO)Cn1ccc(N)nc1=O	-5.25% [at 8.35 µM] (inactive)	
COc1cnc(-n2cnc(C)n2)c2c1c(C(=O)C(=O)N1CCN(C(=O)c3ccccc3)CC1)cn2COP(=O)(O)O	-20.7% (inactive)	
O=c1ccn2c(n1)O[C@H]1[C@H](O)[C@@H](CO)O[C@H]12	-0.0135% (inactive)	
O=C(NO)c1cccc(C(=O)NCCc2ccccc2)c1	14.9% (inactive)	
C[C@H]1O[C@@H](O[C@H]2CC[C@@]3(C)C(CC[C@]4(C)[C@@H]3C=CC3=C5CC(C)(C)CC[C@]5(CO)[C@H](O)C[C@@]34C)[C@]2(C)CO)[C@H](O)[C@@H](O[C@@H]2O[C@H](CO)[C@@H](O)[C@H](O)[C@@H]2O)[C@H]1O (stereo not given in full)	4.69% (inactive)	
C[C@H]1CC[C@@]2(O)C(C)(C)[C@@H]3CC[C@@]2(C)[C@H]1C3	-1.61% (inactive)	

SMILES	activity change, negative = cytotoxicity	Potency
O=S(=O)(Cl)c1ccc(-c2ccccc2)cc1	9% (inactive)	
CC(C)c1cnn2c(NCc3ccccc3-n3cccn3)nc(OC3CCCNC3)nc12 (stereo not given)	-26.4% (inactive)	
NC1=N[C@@](c2cccc(-c3cncnc3)c2)(c2ccnc(C(F)F)c2)c2cccc(F)c21	-15.9% (inactive)	
CN(C)c1nc2c(Br)c(Br)c(Br)c(Br)c2n1CC(=O)O	7.08% (inactive)	
CC(C)Nc1nc2cc(Cl)c(Cl)cc2n1[C@H]1O[C@@H](CO)[C@H](O)[C@@H]1O	-13.7% (inactive)	
COC(=O)c1cc(OC)c2c(c1-c1c(CO)cc(OC)c3c1OCO3)OCO2	1.52% (inactive)	
CC(C)CN(C[C@@H](OP(=O)(O)O)[C@H](Cc1ccccc1)NC(=O)O[C@@H]1CCOC1)S(=O)(=O)c1ccc(N)cc1	-9.05% (inactive)	
COc1ccc2cc1Oc1ccc(cc1)C[C@H]1c3cc(c(OC)cc3CCN1C)Oc1c(O)c(OC)cc3c1[C@H](C2)N(C)CC3	-18.4% (inactive)	
COc1ccc(C2C(C#N)=C(N)OC3=C2C(=O)CC(c2cccc4ccccc24)C3)cc1 (stereo not given)	8.64% (inactive)	
Cc1ccc(N)cc1C(=O)N[C@H](C)c1cccc2ccccc12	-18.9% [at 83.3 µM] (inactive)	
COc1ccc(/C=C/C(=O)O)cc1O	-5.54% (inactive)	
C/C(=N\NC(=O)C(NC(=O)c1ccccc1)c1n[nH]c(=O)c2ccccc12)c1cccc(Br)c1 (stereo not given)	9.64% (inactive)	
Nc1cc(F)ccc1NC(=O)/C=C/c1cnn(C/C=C/c2ccccc2)c1	-3.42% (inactive)	
CS(=O)(=O)c1cc(-c2ccccc2)cc(S(=O)(=O)c2ccc(CN)s2)c1	-0.137% (inactive)	
CCCCCCCCCCCCCCCCOc1nc2ccc(C)cc2c(=O)o1	18.3% (inactive)	
COC(=O)c1cc(O)c(O)c(O)c1	-19.7% (inactive)	
CCCC[C@H](NC(=O)[C@@H]1[C@@H]2[C@H](CN1C(=O)[C@@H](NC(=O)NC1(CS(=O)(=O)C(C)(C)C)CCCCC1)C(C)(C)C)C2(C)C)C(=O)C(=O)NC1CC1	-10.2% (inactive)	
O=C(O)c1cc(O)c2c(c1)[C@H]([C@H]1c3cc(C(=O)O)cc(O)c3C(=O)c3c(O[C@@H]4OC(CO)C(O)C(O)C4O)cccc31)c1cccc(O[C@@H]3OC(CO)C(O)C(O)C3O)c1C2=O (stereo not given in full)	-28.8% (inactive)	
[N-]=[N+]=NCc1cccc(/C(O)=C\C(=O)C(=O)O)c1	8.81% (inactive)	
CCC(C)n1ncn(-c2ccc(N3CCN(c4ccc(OCC5COC(Cn6cncn6)(c6ccc(Cl)cc6Cl)O5)cc4)CC3)cc2)c1=O (stereo not given)	2.31% (inactive)	
